Screening data (PubChem BioAssay)
Pf growth 96h: P. falciparum growth inhibition at 96 hours. AID 504834. P. falciparum luciferase reporter growth, 96 h. Potency, µM (top dose mostly 28.7 µM), for the others: at the highest dose activity change, negative = inhibition, usual class: inhibitors. 320,000 compounds, 6.9% hits; note: potency is the fitted concentration of half-maximal effect; % is set by controls: 0 for no effect and ±100 for the full control effect
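Two parasite generations (96 h, 37 C, 5% CO2) of compound exposure in infected erythrocytes (0.05% parasitemia, 2% hematocrit). Luciferase-reporter P. falciparum; decreased luminescence indicates inhibited growth, aimed at apicoplast-acting delayed death.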
LASV entry inh: Lassa virus entry inhibition; Lassa virus pseudotype entry inhibition, cell reporter; Potency, µM (series often up to 37.9 µM), for the others: top-dose activity change, negative = inhibition, hits mostly inhibitors; 300,000 compounds, 1.2% hits; AID 540256; calls by dose curve; tested in HEK293 cells; note: potency is the fitted concentration of half-maximal effect; % is set by controls: 0 for no effect and ±100 for the full control effect; nearly all actives have a fitted effect of over 50% in size
Marburg entry inh: Marburg virus entry inhibition | Marburg virus pseudotyped entry inhibition, cell reporter | Potency, µM (series often up to 37.8 µM), for the others: at the highest dose activity change, negative = inhibition, actives largely listed as inhibitors | 300,000 compounds, 1.8% hits | AID 540276; calls by dose curve; tested in HEK293 cells; note: potency is the fitted concentration of half-maximal effect; % is set by controls: 0 for no effect and ±100 for the full control effect
Shiga toxin inh: Shiga toxin inhibition. Vero cells, Shiga toxin protein synthesis inhibition reporter. inhibition, % at 38.7 µM. 290,000 compounds, 9.2% hits. AID 2315; in the data active = inhibition mostly above about 28%, no sharp cut-off; inactive = mostly below about 43%; note: 0% is about no effect
Pf growth 48h: inhibits P. falciparum growth in the first generation, 48 h; P. falciparum luciferase growth in erythrocytes, 48 h; Potency, µM (highest dose often 28.7 µM), for the others: top-dose activity change, negative = inhibition, hits mostly inhibitors; 310,000 compounds, 5.9% hits; note: potency is the fitted concentration of half-maximal effect; % is set by controls: 0 for no effect and ±100 for the full control effect
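Luciferase-expressing parasites in RBCs, 2% Hct / 0.1% parasitemia final; RPMI 1640 + 0.5% Albumax; 37 C, 5% CO2, one generation; luminescence read-out, lower signal = inhibition.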
CHX counter: counter-screen hit for Shiga toxin inhibitors, cycloheximide; cell reporter, cycloheximide protein synthesis inhibition counterscreen; 300,000 compounds, 12% hits; max response, %; in the data active = max response mostly above about 13%, no sharp cut-off; inactive = mostly below about 14%; note: read at 38.3 µM for the half of the compounds with a filed dose; 0% is about no effect
* = called active by the depositor; i = inactive; ? = inconclusive; · = no result given; + = active, no number; [ ] = dose if it differs, or a comment. Most compounds without a hit are left out; they make up all but 19% or so of the library. Unless noted, calls come from the whole dose curve; as a rule, active = well fitted inhibition curve with a large enough effect; inconclusive = small, poorly fitted or top-dose-only effect, or another doubt; inactive = no such curve, though single readings can be large or run the other way.

SMILES | Pf growth 96h | LASV entry inh | Marburg entry inh | Shiga toxin inh | Pf growth 48h | CHX counter
C=CCn1c(Cc2ccccc2)n[nH]c1=S | 143% | 5% | 5%[46.1 µM] | -1 | 23% | -3
Nc1ccc2oc(-c3ccccc3Cl)nc2c1 | 32% | ? | ? | 36* | 83% | 21*
CCOC(=O)N1N=C(c2ccccc2)CC1(O)C(F)(F)F (configuration not stated) | 150% | 11% | ? | 101* | 124% | 49*
CCC(=O)N1CCc2cc(OC)c(OC)cc2C1COc1ccc(C(=O)OC)cc1 (configuration not stated) | ? | ? | ? | -9 | 10µM* | -1
COc1ccc(CNc2ccc(C(=O)O)cc2)cc1 | · | 11% | ? | 44* | 122% | 26*
S=c1nc(Cc2ccccc2)[nH]c2ccccc12 | ? | -2%[46.1 µM] | 7%[46.1 µM] | -7 | · | -2
CCC(CO)Oc1cc(NCc2ccc(OC)cc2)c2ncn(C(C)C)c2c1 (configuration not stated) | ? | · | · | · | 15µM* | ·
O=C(c1cc(-c2ccccc2O)on1)N1CCCCCC1 | 44% | -29% | -25%[46.1 µM] | 104* | 29% | 34*
CCCCn1c(N)c(N(CC(C)C)C(=O)c2cnccn2)c(=O)[nH]c1=O | 24% | -1% | 15%[46.1 µM] | · | -22% | ·
O=C(Nc1ccc2c(c1)OCO2)c1ccc(S(=O)(=O)NCC2CCCO2)cc1 (configuration not stated) | · | -3% | 9% | -4 | -18% | -3
COCCN(C(=O)c1ccco1)c1nnc(-c2ccc(F)cc2)s1 | 284% | ? | ? | 44 | 46% | 23*
O=c1c2cc(Cl)ccc2[nH]c(=S)n1Cc1cccs1 | 13µM* | ? | 1% | -6 | 13% | -2
O=C(Nc1ccc(C(=O)N2CCCCC2)cc1)C1CCCC1 | · | 0%[46.1 µM] | · | · | · | ·
CN(CC(=O)Nc1ccccc1C(F)(F)F)C(=O)c1cc(Cl)nc2ccccc12 | ? | -8% | -3% | · | 19% | ·
O=S(=O)(c1ccc(Nc2ccc(-c3ccc4c(c3)OCCO4)nn2)cc1)N1CCCC1 | ? | -27% | ? | 35 | · | 54*
CC(C)c1ccc(S(=O)(=O)c2cc3cc(Br)ccc3oc2=O)cc1 | 44% | ? | 11µM* | 2 | 17% | -1
CCOc1ccccc1CNC(=O)c1c(C)oc2ncnc(N3CCOCC3)c12 | · | -3%[46.1 µM] | · | · | · | ·
CCOc1ccc(N2CC(=O)SC2=S)cc1 | -13%[5.75 µM] | -30% | -19% | 15 | 9% | 0
Cc1ccc(N=Nc2ccc(O)c3ncccc23)cc1C | ? | · | · | 100* | ? | 28*
COc1ccc2nc(SCC(=O)N3CCNC3=O)[nH]c2c1 | -21% | 6% | ? | 79* | 111% | 48*
COc1ccc(S(=O)(=O)N(C)CC(=O)N2CCN(Cc3ccccc3)CC2)cc1C | · | -11% | ? | -18 | 1% | 2
COc1ccc(-c2nc3c(c(SCC(=O)Nc4cccc(O)c4)n2)Cc2c(CO)cnc(C)c2O3)cc1 | 4% | ? | · | -2 | 9.3µM* | 8
Cc1ccc(/C=C2/C(=O)NC(=O)N(CCc3ccc(F)cc3)C2=O)s1 | 34% | 15% | ? | 0 | 45% | 8
COc1ccc(Cl)cc1-c1nc(-c2ccc(NC(=O)c3ccncc3)cc2)no1 | · | -17% | -12% | · | · | ·
CC(=O)CC(=O)NC1C2CC3CC(C2)CC1C3 (configuration not stated) | -29% | -3% | -18%[46.1 µM] | 11 | ? | 1
SMILES | Pf growth 96h | LASV entry inh | Marburg entry inh | Shiga toxin inh | Pf growth 48h | CHX counter
Cc1cc(C)n2c(SCc3cccs3)nnc2n1 | · | -5% | 13%[46.1 µM] | + | 19% | 15*
COc1ccc(C(=O)N=c2nc3ccccn3s2)cc1 | -8% | ? | ? | 74 | · | 38*
Cc1cc(C)c2c(N)c(C(=O)c3ccccc3)sc2n1 | 0% | · | · | -2 | -20% | 1
O=C(CSc1ncn[nH]1)NCc1ccccc1 | 0% | 11% | 2%[46.1 µM] | -15 | -30% | 15
COc1cccc(-n2nnnc2SCC(=O)Nc2nc3c(s2)CCCC3)c1 | ? | 2% | 1% | 87* | -23% | 25*
Cc1cc(Br)cc(C)c1NC(=O)c1ccc(C#N)cc1F | 126% | 2%[46.1 µM] | -1%[46.1 µM] | -10 | -8% | 1
CCCC(C)C(=O)Nc1nc(C)c(-c2csc(Nc3cc(OC)ccc3OC)n2)s1 (configuration not stated) | 9.3µM* | · | · | -4 | 6.6µM* | -4
COc1cc2c(cc1OC)-c1cc(NC3CCCCC3)nc(=O)n1CC2 | ? | -11% | 27% | -6 | ? | -4
Cc1ccc(-c2nn(-c3ccccc3)cc2/C=N/NC(=O)c2ccc(Br)o2)cc1 | ? | -24% | ? | 36* | ? | 24*
Cc1ccc(C(=O)NCCSC(C)(C)C)cc1 | 72% | 10µM* | 8.9µM* | 31 | · | 43*
CCCOC(=O)c1ccc(-c2ccc(C=O)o2)cc1 | ? | ? | -45% | 139* | 227% | 44*
CC(C)(C)C(=O)NC(=S)NCc1ccccc1 | 9.3µM* | -6% | ? | -7 | -31% | -7
O=C1C(N2CCOCC2)=C(n2nnc3ccccc32)C(=O)c2ccccc21 | 2.3µM* | ? | 7.9µM* | 26 | · | 45*
N[C@]1(C(=O)O)CCc2cc(C(=O)O)ccc21 | · | · | 23% | · | · | ·
O=C(CCCCCNC(=O)c1ccccc1)C[N+](=O)[O-] | 19% | -2% | -2% | -8 | 30% | -2
O=C(NC(=S)NNC(=O)c1ccco1)c1ccc(F)cc1 | ? | · | · | + | ? | 24*
COC(=O)c1ccccc1S(=O)(=O)N(Cc1cc2cc3c(cc2[nH]c1=O)OCO3)C1CCCCC1 | 11% | · | 5% | -9 | 8.3µM* | 11
CNC(=O)COc1ccc(Cl)c2cccnc12 | -1% | · | · | 61 | 24% | -4
Fc1ccc(NC(=S)N/N=C/c2cccc(Br)c2)c(F)c1 | ? | -1% | -25% | -11 | · | 5
CCCc1cc(=O)[nH]c(Nc2cc(C)cc(C)c2)n1 | · | 7%[46.1 µM] | ? | · | · | ·
O=C(Cc1nc(-c2cnccn2)no1)NNC(=O)Nc1ccccc1 | ? | ? | 3% | -5 | -3% | -2
CCCCNS(=O)(=O)c1ccc(OC)c(C)c1 | ? | -3% | ? | 9 | 7% | -3
COCCCNC(=O)CCCn1c(SCC(=O)c2ccc(F)cc2)nc2c(sc3ccccc32)c1=O | · | -16%[46.1 µM] | 4%[46.1 µM] | · | · | ·
COC(=O)c1ccc(C(C(=O)NCc2ccccc2)N(Cc2ccco2)C(=O)c2cnccn2)cc1 (configuration not stated) | · | -19% | -6% | -11 | ? | 1
Cn1c(COc2ccccc2)nnc1SCC(=O)Nc1ccc(S(N)(=O)=O)cc1 | ? | 5% | 11% | 2 | · | 1
Cc1ccc2[nH]c3c(N4CCCCCC4)ncnc3c2c1 | ? | · | 1% | 65* | 2.6µM* | 18*
O=C(O)CCn1c2c(c3ccccc31)CCCC2 | · | -4% | 23% | -23 | 18% | -3
